Rows were chosen to be rich in hits. Some 4.5% of all compounds tested hit in one or more screens of this group.
Mdm2-MdmX inh: disrupts the human Mdm2-MdmX interaction. O15151+Q00987. SaOS-2 split-luciferase Mdm2/MdmX complementation, luminescence. inhibition, % at 8 µM. 3% of 330,000 active;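 active means inhibition of at least 50% at 8 µM in the primary screen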
Target sequence (O15151 whole entry, looked up): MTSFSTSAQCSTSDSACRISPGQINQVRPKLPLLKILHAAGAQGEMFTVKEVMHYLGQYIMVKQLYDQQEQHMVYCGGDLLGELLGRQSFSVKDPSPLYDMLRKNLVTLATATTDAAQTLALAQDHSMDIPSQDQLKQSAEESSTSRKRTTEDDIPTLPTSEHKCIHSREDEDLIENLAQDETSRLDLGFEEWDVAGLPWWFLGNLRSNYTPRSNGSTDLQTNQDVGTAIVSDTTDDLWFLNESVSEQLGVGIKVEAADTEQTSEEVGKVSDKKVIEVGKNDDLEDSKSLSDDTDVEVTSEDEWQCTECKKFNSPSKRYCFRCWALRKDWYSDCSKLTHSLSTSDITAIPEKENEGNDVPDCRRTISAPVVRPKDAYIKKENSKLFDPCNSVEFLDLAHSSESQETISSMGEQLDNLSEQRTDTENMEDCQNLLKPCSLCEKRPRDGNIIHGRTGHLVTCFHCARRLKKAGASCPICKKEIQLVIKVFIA
Target sequence (Q00987 whole entry, looked up): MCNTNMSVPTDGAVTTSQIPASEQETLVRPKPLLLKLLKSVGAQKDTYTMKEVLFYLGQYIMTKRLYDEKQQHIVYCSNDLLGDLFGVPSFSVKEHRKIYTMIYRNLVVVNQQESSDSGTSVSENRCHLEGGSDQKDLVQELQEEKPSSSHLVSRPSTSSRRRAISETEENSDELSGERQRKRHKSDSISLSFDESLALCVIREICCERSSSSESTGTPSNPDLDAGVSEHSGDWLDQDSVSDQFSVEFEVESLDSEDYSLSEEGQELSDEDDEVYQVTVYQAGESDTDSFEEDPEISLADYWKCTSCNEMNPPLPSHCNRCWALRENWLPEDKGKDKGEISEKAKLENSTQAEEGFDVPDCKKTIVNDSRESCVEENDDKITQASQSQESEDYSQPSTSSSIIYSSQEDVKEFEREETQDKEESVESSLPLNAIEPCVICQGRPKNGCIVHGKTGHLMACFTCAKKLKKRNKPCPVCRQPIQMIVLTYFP
697 NFkB inh: inhibitors of the PMA/ionomycin-induced NF-kB reporter in 697 B cells. inhibition, % at 4 µM. 0.33% of 330,000 active. 697 B-cell NF-kB luciferase reporter, 16 h; in the data active means inhibition above about 35%
CSC inhib: cancer stem cell inhibition | cancer stem cell-like cells viability, luminescence | inhibition, % at 7.5 µM | 1.1% of 300,000 active | AID 2717; in the data active means inhibition above about 75%; inconclusive means no clear call, values can overlap the other calls; tested in HMLE shEcad cells
Jurkat NFkB inh: inhibitors of the PMA/ionomycin-induced NF-kB reporter in Jurkat cells; inhibition, % at 4 µM; 0.53% of 330,000 active; PMA/ionomycin-induced NF-kB luciferase reporter, luminescence; in the data active means inhibition above about 50%
Beta cell apopt: blocks beta cell apoptosis; INS-1E cytokine-induced death, ATP luminescence, 48 h; percent of positive-control rescue, neutral wells zero; protection from apoptosis, % (concentration not given with the values); 0.8% of 300,000 active;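 active means Every replicate reaches about 75%, or at least half do and their mean reaches it too, limit read from the data; inconclusive means At least half of replicates reach the limit but their mean does not; inactive means Under half of replicates reach the limit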;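 further: 0% = cytokine-treated negative control wells and 100% = positive control rescue; higher means more ATP so stronger rescue from cytokine killing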
Gli-Sufu antag: Gli-Sufu pathway antagonism; Sufu-KO-LIGHT fibroblasts, Gli luciferase reporter luminescence; inhibition, % at 5 µM; 0.74% of 340,000 active; AID 588413;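 active means inhibition above about 55%, limit read from the data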;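 further: 0% = DMSO-treated cells and 100% = wells with medium but no cells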
Mdm2-MdmX conf: human Mdm2/MdmX binding inhibition, confirmed; shares compounds with Mdm2-MdmX inh; luminescent assay; inhibition, % at 8 µM; 55% of 10,000 active; AID 489028; in the data active means inhibition above about 40%
FLuc counter: inhibits full-length luciferase, flagging false Mdm2/MdmX hits | shares compounds with Mdm2-MdmX inh | SaOS-2 full-length luciferase counterscreen, luminescence | inhibition, % at 8 µM | 77% of 6,200 active;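 active means mean inhibition at 8 µM reaching about 37%, which flags the compound as non-specific, limit read from the data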;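 further: p53-null SaOS-2 cells with luciferase driven by a doxycycline-inducible promoter; compound on cells about two nights before reading with doxycycline added after day one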
The depositor's hits bear a star; ? = inconclusive; / = no result given.

SMILES | Mdm2-MdmX inh | 697 NFkB inh | CSC inhib | Jurkat NFkB inh | Beta cell apopt | Gli-Sufu antag | Mdm2-MdmX conf | FLuc counter
Cc1cc(-n2c(C)cc(C(=O)CCl)c2C)no1 | 79.2* | 10.5 | -6.1 | 7.0 | 8.7 | -19.9 | 67.4* | 86.8*
Cc1cc(=O)oc2cc(OCC(=O)c3ccc4c(c3)NC(=O)CO4)ccc12 | 64.8* | -31.8 | -7.7 | 3.1 | 1.2 | -7.5 | 54.4* | 108.9*
CCc1nc(N2CCN(C(C)=O)CC2)c2c3c(sc2n1)CC(C(C)(C)C)CC3 (stereo not given) | 72.3* | -49.1 | 12.1 | 7.3 | 117.7* | 13.4 | 25.2 | 62.6*
CCOc1cc([N+](=O)[O-])c2nc(N)sc2c1 | 21.5 | 8.9 | -13.0 | -5.7 | 1.1 | -5.4 | / | /
Cc1ccsc1C(=O)NC1CCCN(Cc2ccc(Cl)cc2)C1 (stereo not given) | -10.5 | 11.7 | -0.2 | -4.8 | 3.0 | 18.3 | / | /
NC(=S)N/N=C/c1c(O)ccc2ccccc12 | 50.5* | -17.6 | / | 12.9 | 71.5 | 9.1 | 35.5 | 44.8*
O=C(NNC1=C(C(=O)C(F)(F)F)CCC1)c1cccc(O)c1 | 46.4 | -7.4 | -8.4 | 9.0 | -5.7 | 0.1 | / | /
CC1CCN(C(=O)CCN2C(=O)/C(=C/c3cccs3)SC2=S)CC1 | 82.8* | 11.8 | 36.5 | 7.2 | -12.5 | 10.8 | 46.0* | 19.8
CCCS(=O)(=O)c1c(S(=O)(=O)CCC)c2c(C)cccn2c1C(=O)N/N=C/c1cc(O)cc(O)c1 | 58.2* | -31.8 | 132.5* | 6.3 | 65.4 | 25.1 | 57.0* | 37.0*
CC(C)Cn1c(=O)c(C(=O)Nc2cnccn2)c(O)c2ccccc21 | 30.9 | 15.3 | 9.3 | 0.8 | 3.4 | 9.1 | / | /
Cn1c(SCC(=O)Nc2ccc3c(c2)n(C)c(=O)n3C)nnc1-c1ccncc1 | 16.3 | 26.6 | / | -12.2 | 3.7 | 38.4 | / | /
CCCNC(=O)c1ccc2c(=O)c(O)c(-c3ccsc3)[nH]c2c1 | 56.8* | -15.2 | 5.9 | 29.6 | 8.3 | 7.6 | 22.6 | /
O=C(CN1C(=O)C(=O)N(C2CCCC2)C1=O)Nc1ccc([N+](=O)[O-])cc1 | -9.4 | 7.8 | / | 11.9 | / | -0.8 | / | /
O=C(NCC1CCCCC1)C1(CC2CC(c3cccc(Br)c3)=NO2)CCNCC1 (stereo not given) | 78.7* | 0.2 | -3.7 | -5.1 | / | 1.4 | 33.5 | /
Cc1ccccc1N1CCN(CC(=O)Nc2ccccc2C(=O)NC2CC2)CC1 | 19.8 | -4.1 | -9.9 | 18.3 | -6.7 | 10.3 | / | /
O=C(Nc1ccc(Cl)c(Cl)c1)Nc1nnc(CSc2ccccc2)s1 | 94.8* | -44.6 | 44.3 | 23.5 | 99.6* | 47.1 | 77.2* | 49.6*
CC(C)=CCC12Oc3cc(O)ccc3C1(O)Oc1cc(O)c([C@H]3C=C(C)CC(c4ccc(O)cc4O)[C@H]3C(=O)c3ccc(O)cc3O)c(O)c1C2=O (stereo not given in full) | 68.1* | -0.2 | -10.3 | -4.8 | -1.5 | -0.9 | 1.8 | /
C[C@@H]1CN([C@H](C)CO)C(=O)c2cc(NC(=O)Nc3ccc(C(F)(F)F)cc3)ccc2O[C@H]1CN(C)S(=O)(=O)c1cccs1 | 80.5* | -1.2 | / | -7.5 | ? | 4.8 | 51.0* | 44.2*
CCOc1ccc2c(c1)c(=O)c(S(=O)(=O)c1ccc(CC)cc1)cn2C | -10.5 | -7.2 | -5.4 | -9.0 | -3.6 | -35.8 | / | /
Oc1c(CN2CCN(c3ccccn3)CC2)cc(Cl)c2cccnc12 | 71.7* | -58.2 | ? | 34.3 | 108.8* | 70.6* | 71.1* | 28.0
COc1ccc(-c2nc3c(c(=O)n(C)c(=O)n3C)n2CC2CC(c3ccccc3)=NO2)cc1OC (stereo not given) | 61.0* | -4.4 | / | 43.0 | -1.7 | -11.6 | 44.6* | 89.2*
FC(F)Sc1ccc(NC(=S)NC2CCCCC2)cc1 | -74.7 | -58.9 | 14.2 | -65.9 | 0.9 | -20.8 | / | /
COc1cc2oc(=O)cc(-c3ccc(-c4ccc(CO)cc4)cc3)c2c(OC)c1OC | 68.3* | -10.0 | / | / | / | -2.4 | 64.5* | 48.1*
CC(C)Cc1nc2oc3c(Cl)ncnc3c2c2c1CCC2 | 100.2* | 17.3 | 85.8* | 6.5 | -3.5 | 20.5 | 69.8* | 51.1*
Cc1nn(-c2ccccc2)c(Cl)c1C(=O)N1CCN(c2ncnc3c2cnn3-c2ccccc2)CC1 | 97.0* | -3.2 | 55.1 | 20.9 | 43.3 | 6.0 | 88.5* | 58.5*
SMILES | Mdm2-MdmX inh | 697 NFkB inh | CSC inhib | Jurkat NFkB inh | Beta cell apopt | Gli-Sufu antag | Mdm2-MdmX conf | FLuc counter
Oc1ccc(CN2CCCCC2)c2cccnc12 | 49.9 | -19.5 | 23.3 | 20.3 | 5.3 | 13.6 | / | /
O=C(N/N=C/c1c(O)ccc2ccccc12)c1ccc(CO)nc1 | 69.0* | -10.6 | 87.1* | 35.4 | / | 17.0 | 65.9* | 36.1*
COc1ccc(C(=O)NCN2CCN(c3ccccc3)CC2)cc1OC | -4.0 | 17.5 | -3.8 | 1.3 | 2.7 | 0.0 | / | /
Cc1sc(N/N=C/c2cccnc2)nc1-c1ccccc1 | 59.2* | -176.3 | 18.1 | -67.3 | 3.4 | -4.8 | 61.6* | 74.2*
Cc1ccc(Cn2c(C(C)Nc3nc(-c4ccc(F)cc4)cs3)nc3cc(C(F)(F)F)ccc32)cc1 (stereo not given) | 50.3* | 5.6 | 43.4 | 7.6 | -1.2 | -29.3 | -0.7 | /
CC1Oc2cc3oc4c(O)c(O)ccc4c(=O)c3c(O)c2C1(C)C (stereo not given) | -9.4 | -50.1 | -0.2 | -35.1 | -0.7 | -31.2 | / | /
O=C(Nc1ccc(Cl)cn1)c1cccc2ccccc12 | 51.5* | -55.9 | 58.8 | 43.4 | 37.4 | 11.1 | 41.5* | 71.3*
COc1cccc(/C=C2\SC(=S)N(CCC(=O)N3CCCCC3)C2=O)c1 | 86.1* | 27.4 | 57.3 | 10.3 | -83.1 | -5.5 | 53.2* | 71.1*
Cc1ccc(C)c(CN2C(=O)COc3ccccc32)c1 | -10.3 | -17.9 | 2.6 | -14.0 | -1.8 | 6.4 | / | /
COC(=O)[C@]1(Cc2ccccc2)N[C@H](CN(C)C(=O)c2ccc(F)cc2)[C@@H]2C(=O)N(C)C(=O)[C@@H]21 | 7.5 | 7.2 | / | -19.1 | / | 7.2 | / | /
Cc1ccc2nc(-c3cccc(SC4CCCCC4)c3)c(NCc3ccccc3)n2c1 | 22.0 | -53.4 | / | -17.0 | / | 20.2 | / | /
O=C(/C=C/c1ccco1)Nc1nc(-c2ccccc2)cs1 | -40.1 | -75.1 | 17.9 | -52.5 | 3.9 | -19.5 | / | /
O=C(Nc1ccc(N2CCCCC2)cc1)c1cccnc1 | -34.4 | -46.3 | -1.3 | -34.9 | 3.6 | -1.4 | / | /
Cc1ccc(C(=O)Nn2cnnc2)cc1Cl | 5.9 | 7.8 | -6.5 | 13.1 | -3.5 | -2.7 | / | /
CCC(C)Sc1cc(-c2nc3cc(C)ccn3c2NC2CCCCC2)ccc1OC (stereo not given) | 84.3* | -61.6 | / | -37.6 | / | 16.2 | -11.5 | /

Screens as filed in PubChem.
